Laboratory results as given in PubChem BioAssay.
“And” between values parts separate entries of the source, which are not always exact repeats. Identical values can stand only once. Results filed as inconclusive are left out. The source made the active and inactive calls. Cut-off read from the data, not from the text of the source, unless noted: active = inhibition above about 80%; inactive = the rest.

Columns and labels:
[1] = viability loss in pontine glioma line – cell-based, SU-DIPG-XIII, MIPE5.0, CellTiter-Glo, qHTS, dose response (AID 1347064; cut-off not given, nearly all actives have AC50 up to about 23 µM); conditions: CellTiter-Glo ATP luminescence
[2] = viability loss in pontine glioma line – cell-based, SU-DIPG-XXV, MIPE5.0, CellTiter-Glo, qHTS, dose response (AID 1347065; cut-off not given, nearly all actives have AC50 up to about 26 µM;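 note: cells exposed to compound for 48 hours before ATP readout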); conditions: CellTiter-Glo ATP luminescence
[3] = JHH-DIPG-1 glioma cell viability, MIPE5.0 library, CellTiter-Glo luminescence, qHTS (AID 1347067; cut-off not given, nearly all actives have AC50 up to about 26 µM;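 note: cells exposed to compound for 48 hours before readout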); conditions: JHH-DIPG-1 glioma viability, CellTiter-Glo ATP luminescence
[4] = growth inhibition of DIPG cells – cell-based, MIPE5.0 library, qHTS (AID 1347068; cut-off not given, nearly all actives have IC50 up to about 30 µM); conditions: SU-DIPG-XXV viability
[5] = viability loss with induced miR-34 in A549 – imaging, A549 dox-inducible miR-34, nuclei and caspase counts, primary screen (AID 1347080;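 active = compounds whose cell count with miR-34 switched on is under 0.7 times the count with it off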); conditions: A549 miR-34 inducible, Hoechst nuclei count, 48 h
[6] = MELAS cybrid and Rieske KO viability enhancers – cell-based, MELAS cybrids, Rieske KO mouse fibroblasts, CellTiter-Glo, primary screen (AID 1508586;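 active = mean z-score across replicates of 1.96 or higher in either the MELAS or the Rieske mutant cell line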;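 note: z relative to plate mean and SD of compound and empty wells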); conditions: low glucose
[7] = growth inhibition, single agent or in combination, cell-based, chromothripsis tumors, cisplatin or BGB combos (AID 1671449); conditions: LFS_MB_P medulloblastoma cells;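 note: cells exposed for 96 hours; 0% = vehicle DMSO and 100% = killing by high DMSO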
[8] = growth inhibition, single agent and combos, cell-based, chromothripsis tumors, cisplatin or BGB combos (AID 1671450); conditions: HDN33 neuroblastoma cells, stronger effect = higher value;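 note: cells exposed to compound for four days; 0% = vehicle DMSO and 100% = cell killing by high DMSO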
[9] = growth inhibition, single agents and combos, ICB984, cell-based, cisplatin or BGB combos, synergistic combos for chromothripsis tumors (AID 1671451; call rule not given here;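 note: cells exposed for 96 hours before readout; 0% = vehicle DMSO and 100% = killing by high DMSO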); conditions: ICB984 medulloblastoma cells, drug combinations, stronger effect = higher value
[10] = growth inhibition, single agents and combos, LFS_MB_1R, cell-based, cisplatin or BGB combos, synergistic combos for chromothripsis tumors (AID 1671452); conditions: LFS_MB_1R medulloblastoma cells, stronger effect = higher value;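 note: cells exposed for 96 hours before readout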
[11] = growth inhibition, single agents and combos, HTB85, cell-based, BGB or cisplatin IC20 combos, synergistic combos for chromothripsis tumors (AID 1671453); conditions: HTB85 osteosarcoma cells, drug combinations, stronger effect = higher value;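 note: cells exposed for 96 hours before readout; 0% = vehicle DMSO and 100% = high DMSO killing control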
[12] = growth inhibition, single agents and combos, CRL2098, cell-based, BGB or cisplatin IC20 combos, synergistic combos for chromothripsis tumors (AID 1671454); conditions: CRL2098 osteosarcoma cells, drug combinations, stronger effect = higher value;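 note: cells exposed for 96 h before readout; 0% = vehicle DMSO and 100% = killing by high DMSO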
[13] = growth inhibition, single agents and combos, HD-MB03, cell-based, BGB or cisplatin IC20 combos, synergistic combos for chromothripsis tumors (AID 1671455; in the data active = inhibition above about 83%;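 note: 0% = vehicle DMSO and 100% = high DMSO as cytotoxic control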); conditions: HD-MB03 medulloblastoma cells, stronger effect = higher value
[14] = growth inhibition, single agents and combos, UWB1.289, cell-based, BGB or cisplatin combos, synergistic combos for chromothripsis tumors (AID 1671456); conditions: UWB1.289 ovarian carcinoma cells, stronger effect = higher value;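 note: cells exposed to compound for four days; 0% = vehicle DMSO and 100% = killing by high DMSO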
[15] = growth inhibition, single agents and combos, LFS_MB_2R, cell-based, cisplatin combos, synergistic combos for chromothripsis tumors (AID 1671457); conditions: LFS_MB_2R medulloblastoma cells, stronger effect = higher value;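 note: cells exposed to compound for four days before readout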
[16] = growth inhibition, MDA-MB-436, cell-based, BGB or cisplatin combos, synergistic combos for chromothripsis tumors (AID 1671458; call rule not given here;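 note: cells exposed for 96 hours; 0% = vehicle DMSO and 100% = killing by high DMSO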); conditions: MDA-MB-436 breast carcinoma growth inhibition, drug combinations, stronger effect = higher value
[17] = UWB1.289_BRCA1 ovarian cancer growth, cell-based, BGB or cisplatin combinations (AID 1671459); conditions: UWB1.289 BRCA1 ovarian carcinoma, drug combinations, stronger effect = higher value
[18] = drug combination toxicity in non-malignant astrocytes – cell-based, BGB or cisplatin IC20 combos, cytotoxicity control for chromothriptic childhood tumor combination screen (AID 1671460); conditions: Human astrocytes, viability inhibition, drug combinations, at 0.5 µM, stronger effect = higher value;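 note: cells exposed to compounds for 96 hours before viability readout; 0% = vehicle and 100% = killing control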
[19] = BT084 cell growth, single and combined drugs, ICGC_MB145, cisplatin and BGB IC40 combos (AID 1671461); conditions: BT084 medulloblastoma cells, drug combinations, stronger effect = higher value;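 note: cells exposed to drugs for 96 hours; 0% = vehicle DMSO and 100% = high DMSO full killing control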
[20] = RCMB18 cell growth, single agent and combined, cisplatin and BGB IC40 combos (AID 1671462); conditions: RCMB18 medulloblastoma cells, stronger effect = higher value;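 note: cells exposed to compound for four days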
[21] = CRL1545 cell growth, single agent and combined, cisplatin and BGB IC20 combos (AID 1671464); conditions: CRL1545 osteosarcoma cells, stronger effect = higher value;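 note: cells exposed to compound for 96 hours before readout; 0% = vehicle DMSO and 100% = high DMSO killing control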
[22] = measured here: combination with BGB IC40, at 0.05 µM
[23] = measured here: with BGB IC20 combination, at 0.5 µM
[24] = measured here: with cisplatin IC20 combination, at 0.5 µM
[25] = measured here: combination with cisplatin, at 0.5 µM
[26] = measured here: combination with cisplatin, at 5 µM

COC1CCN(C(=O)c2cc(Cc3n[nH]c(=O)c4ccccc34)ccc2F)CC1
outcome [1]: inactive | outcome [2]: inactive | outcome [3]: inactive | outcome [4]: inactive | fold change ([5]; stronger effect = lower value, cell number ratio, induced over uninduced): 0.934 (inactive) | fold change ([5]; measured here: relative caspase fold change +Dox/-Dox): 0.846 | cell count ([5]; measured here: total cells with miR-34 induction, stronger effect = lower value): 6330 | cell count ([5]; measured here: total cells without miR-34 induction): 6780 | z-score ([6]; MELAS cybrid survival, CellTiter-Glo 48 h, stronger effect = higher value): -0.18 (inactive) | z-score ([6]; Rieske KO mouse fibroblast survival, CellTiter-Glo 72 h): -0.126 | inhibition ([7]; at 0.5 µM, stronger effect = higher value): -12.1% (inactive) and -16.1% (inactive) | inhibition ([7]; measured here: combination with BGB IC20, at 0.005 µM): -30.7% and -15.3% | inhibition ([7]; measured here: combination with BGB IC40, at 0.005 µM): -38.1% and -33.1% | inhibition [7, 22]: -30.5% and -42.3% | inhibition ([7]; measured here: combination with cisplatin, at 0.5 µM, stronger effect = higher value): -37.8% and -19.2% | inhibition ([7]; measured here: combination with cisplatin, at 5 µM, stronger effect = higher value): -40.5% and -57.1% | inhibition ([8]; BGB combo, at 5 µM): -13.6% and 13.4% | inhibition ([8]; at 0.5 µM): -10.1% (inactive) and -7.74% (inactive) | inhibition ([8]; cisplatin combo, at 5 µM): 23.9% and 26% | inhibition [8, 23]: -20.4% and -10.8% | inhibition [8, 24]: 5.53% and -9.06% | inhibition ([8]; single agent, at 5 µM): 14.4% and 38.9% | inhibition ([9]; BGB IC20 combo, at 0.005 µM): -4.23% and -19.5% | inhibition ([9]; BGB IC40 combo, at 0.005 µM): -0.687% and -29.1% | inhibition ([9]; BGB IC40 combo, at 0.05 µM): -13.2% and -21.3% | inhibition ([9]; at 0.5 µM): -24.6% (inactive) and -24.2% (inactive) | inhibition ([9]; cisplatin combo, at 0.05 µM): -19% and -25.6% | inhibition ([9]; cisplatin combo, at 0.5 µM): -40.6% and -12.4% | inhibition ([9]; cisplatin combo, at 5 µM): -8.06% and -25.7% | inhibition ([9]; measured here: 5 uM single agent, at 5 µM): 0.595% and -12.2% | inhibition ([10]; at 0.5 µM): -26.2% (inactive) and -13.9% (inactive) | inhibition [10, 22]: -15.2% and -8.03% | inhibition [10, 25]: -30.2% and -13% | inhibition [10, 26]: -19.4% and -3.56% | inhibition ([11]; at 0.5 µM): -11.4% (inactive) and 6.36% (inactive) | inhibition ([11]; measured here: with BGB IC20, at 0.5 µM): -12.2% and -3.86% | inhibition ([11]; measured here: with BGB IC20, at 5 µM): 12.4% and 5.4% | inhibition ([11]; measured here: with cisplatin IC20, at 0.5 µM): -10.7% and 2.43% | inhibition ([11]; measured here: with cisplatin IC20, at 5 µM): 15.8% and -12.3% | inhibition ([11]; single agent, at 5 µM): 16.7% and 8.18% | inhibition ([12]; at 0.5 µM): -48.1% (inactive) and -65.8% (inactive) | inhibition ([12]; measured here: combination with BGB at IC20, at 0.5 µM): -70.3% and -24.2% | inhibition ([12]; measured here: combination with cisplatin at IC20, at 0.5 µM): -35.2% and -114% | inhibition ([13]; at 0.5 µM): -3.93% (inactive) and -2.04% (inactive) | inhibition ([13]; measured here: combo with BGB at IC20, at 0.5 µM): -9.33% and -8.78% | inhibition ([13]; measured here: combo with cisplatin at IC20, at 0.5 µM): 4.14% and 1.92% | inhibition ([14]; at 0.5 µM): -6.03% (inactive) and 1.25% (inactive) | inhibition ([14]; measured here: inhibition with BGB combination, at 0.05 µM): -33.1% and -12.4% | inhibition ([14]; measured here: inhibition with cisplatin combination, at 0.05 µM): -15.7% and -19.5% | inhibition ([15]; at 0.5 µM): -18.3% (inactive) and -16.9% (inactive) | inhibition [15, 25]: -12.3% and -23.2% | inhibition [15, 26]: -8.19% and -16.7% | inhibition ([16]; at 0.5 µM): -6.48% (inactive) and 5.83% (inactive) | inhibition ([16]; measured here: BGB combination, at 0.5 µM): -20.6% and -13.1% | inhibition ([16]; measured here: BGB combination, at 5 µM): -22% and -12.5% | inhibition ([16]; measured here: cisplatin combination, at 0.5 µM): -7.18% and 13.4% | inhibition ([16]; measured here: cisplatin combination, at 5 µM): 19.7% and 25.3% | inhibition ([17]; BGB combination, concentration series, at 5 µM): -17.2% and 8.15% | inhibition ([17]; at 0.5 µM): -15.2% (inactive) and 1.82% (inactive) | inhibition ([17]; cisplatin combination, concentration series, at 5 µM): 1.96% and 12.2% | inhibition [18]: -2.67% (inactive) and 18.6% (inactive) | inhibition ([18]; measured here: combo with BGB IC20): -0.687% and 1.82% | inhibition ([18]; measured here: combo with cisplatin IC20): -3.5% and 25% | inhibition ([19]; at 0.5 µM): -21.1% (inactive) and -16.8% (inactive) | inhibition ([19]; cisplatin combination, at 0.5 µM): -20.5% and -64% | inhibition ([19]; cisplatin combination, at 5 µM): -29.9% and -19.1% | inhibition ([19]; measured here: BGB IC40 combination 0.05 uM, at 0.05 µM): -40% and -3% | inhibition ([19]; single agent, at 5 µM): -18% and 3.41% | inhibition ([20]; at 0.5 µM): -19.3% (inactive) and -19.5% (inactive) | inhibition ([20]; cisplatin combo, at 5 µM): -5.98% and -18.2% | inhibition ([20]; measured here: BGB IC40 combination, at 0.05 µM): -15.8% and -4.12% | inhibition [20, 25]: -25.7% and -45.6% | inhibition ([20]; single agent, at 5 µM): -29.2% and -17.7% | inhibition ([21]; at 0.5 µM): 8.49% (inactive) and 7.34% (inactive) | inhibition [21, 23]: -9.33% and -2.37% | inhibition [21, 24]: 16.1% and 10.8% | inhibition ([21]; single agent, at 0.05 µM): 5.73% and -15.4% | inhibition ([21]; single agent, at 5 µM): 42.8% and 34.1%
